Shown are actives, neighbours in structure and some others; about 8.2% of the full set was active somewhere.
KB-V1 cytotox = kills drug-selected multidrug resistant KB-V1 cells; KB-V1 MDR cells viability, CellTiter-Glo, 72 h; Potency, µM (doses to about 46.1 µM), usual class: cytotoxic; 400,000 tested, 3.4% active; AID 1347076; also: % is scaled to controls: 0 for no effect and ±100 for the full control effect; nearly all actives have a fitted effect of over 60% in size
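Luminescent ATP read-out (CellTiter-Glo, 10 min) measures survival of drug-selected KB-V1 MDR cells after 72 h, 37 degrees C compound exposure. Medium: phenol-red-free DMEM, 10% FBS. Values from fitted concentration-response curves.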
ELG1 repair inh = inhibitors of ELG1-dependent DNA repair in HEK293T cells; HEK293T ELG1-luciferase reporter, luminescence, 16 h; DNA damage induced by 5-fluorouridine; Potency, µM (series often up to 46.1 µM), for inactives: at the highest dose activity change, negative = inhibition, actives largely listed as inhibitors; 330,000 tested, 2.3% active; AID 504467; also: % is scaled to controls: 0 for no effect and ±100 for the full control effect; nearly all actives have a fitted effect of over 55% in size
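Reporter activity after DNA damage by 5-fluorouridine is monitored. Compound-treated cells incubate 16 hr at 37 °C, then ONE-Glo is added for 30 min before luminescence reading.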
SW480 rereplic = DNA re-replication induction in SW480 cells; Potency, µM (series often up to 46.1 µM), without a hit: top-dose re-replication activation, hits mostly activators; AID 624297; 340,000 tested, 1.8% active; SW480 DNA re-replication, Hoechst DNA content imaging, 48 h; also: % of control where 0% means no effect; nearly all actives have a fitted effect of over 55% in size
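Quantitative HTS format with DMSO vehicle controls; 48 hr drug incubation at 37 C, then 40 min Hoechst staining and scanning imager measurement at 405 nm excitation.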
KB-3-1 tox = kills parental KB-3-1 adenocarcinoma cells. KB-3-1 viability, CellTiter-Glo ATP luminescence, 72 h. Potency, µM (titrated, usually from 46.1 µM), most hits filed as cytotoxic. 400,000 tested, 1.4% active. AID 1347075; also: % is scaled to controls: 0 for no effect and ±100 for the full control effect; nearly all actives have a fitted effect of over 60% in size
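Cytotoxicity in the drug-sensitive parental line KB-3-1 was scored as loss of CellTiter-Glo luminescence following 72 h incubation with compound. Values come from curve fitting of normalized concentration-response data.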
MCF10A rereplic = induces DNA re-replication in MCF 10a normal breast cells; Potency, µM (highest dose often 46.1 µM), inactives show at the highest dose activity, positive = re-replication, hits mostly activators; AID 624296; MCF 10A DNA re-replication, Hoechst nuclear intensity, 48 h; 350,000 tested, 2.9% active; also: % of control where 0% means no effect; nearly all actives have a fitted effect of over 50% in size
Starred values were filed as active, the others as inactive; i = inactive; ? = inconclusive; nt = no result shown. Calls follow the shape of the dose curve; as a rule, active = well fitted curve in the direction sought with a large enough effect; inconclusive = small, poorly fitted or top-dose-only effect, or another doubt; inactive = no such curve, though single readings can be large; an effect the other way counts as inactive or inconclusive. Potency is read from the fitted curve at half-maximal effect.

SMILES | KB-V1 cytotox | ELG1 repair inh | SW480 rereplic | KB-3-1 tox | MCF10A rereplic
CCCCn1c(N)c(N(C(=O)CSc2nncn2-c2ccccc2C)C2CCCC2)c(=O)[nH]c1=O | i | nt | 10% | i | 0%
CCc1ccccc1NC(=O)C(=O)NCCCN1CCOCC1 | ? | nt | nt | i | nt
O=C(C[C@H]1C/C=C\C[C@H](Cc2ccc(F)cc2)C(=O)O[C@@H](c2ccccc2)CNC1=O)N[C@H](CO)Cc1ccccc1 | i | ? | -2% | i | ?
O=C(NCc1ccco1)C(c1ccccc1)N(CC1CCCO1)C(=O)Cn1nnc2ccccc21 (centres undefined) | 21µM* | -8% | ? | i | -4%
CCc1ccc(NC(=O)C2(c3ccccc3)CC2(Cl)Cl)cc1 (centres undefined) | i | 0% | ? | i | 23µM*
CCN(CC)C(=O)[C@H]1C[C@H](CC(=O)NCCCN(C)C)C(=O)N2CCc3c([nH]c4ccc(Cl)cc34)[C@]12C | i | ? | 7% | i | ?
Cc1ccc(/C=N/NC(=O)c2cc(-c3cccnc3)nc3ccccc23)cc1 | 2.9µM* | -13% | 2.6µM* | 2.9µM* | 23µM*
COc1ccc(CNC(=O)CN2C(=O)COc3ccc(S(=O)(=O)N4CCOCC4)cc32)cc1 | i | 1% | -10% | i | -2%
COc1cc(/C=N/n2cnc3scc(-c4cccs4)c3c2=O)cc(OC)c1OC | ? | ? | ? | 4.6µM* | 12%
O=C1OC(Nc2nc(-c3ccc(F)cc3)cs2)c2ccccc21 (centres undefined) | ? | -29% | 26µM* | i | 21µM*
Cc1ccc(Nc2nc(C(=O)NCc3ccco3)cs2)cc1 | ? | -17% | -1% | i | 22%
O=C1CCC[C@@H]2Cc3nc4ccc(Cl)cc4cc3[C@@H]3CCN1[C@H]23 | ? | nt | -2% | i | -65%
CC(=O)Nc1c(Br)cc2c(c1Br)Cc1cc([N+](=O)[O-])ccc1-2 | ? | nt | 4.1µM* | i | ?
Cc1ccc(C(=O)Nc2ccc(Cl)cn2)cc1 | 6.5µM* | ? | -4% | ? | 22%
COc1ccc(Cl)cc1NC(=O)COC(=O)Cc1cc(OC)c(OC)c(OC)c1 | i | -9% | -2% | i | 2%
COc1ccc(N2CCN(Cc3nc(N)nc(Nc4ccc(C)c(Cl)c4)n3)CC2)cc1 | 5.2µM* | 13µM* | ? | i | ?
Cc1ccc(C(=O)c2cc([N+](=O)[O-])ccc2N2CCCCC2)c(C)c1 | 1.6µM* | 17% | 1.3µM* | 0.82µM* | ?
CN(C(=O)Cn1nnc2ccccc2c1=O)C1CCCCC1 | i | ? | -5% | i | -2%
C(=Nc1ccc(/C=C/c2ccnc3ccccc23)cc1)c1ccco1 | i | nt | nt | i | nt
O=C(NC(NNc1ccc([N+](=O)[O-])cc1)(C(F)(F)F)C(F)(F)F)c1ccccc1Cl | i | 0% | 1% | i | ?
COc1ccccc1NS(=O)(=O)c1cccc(NC(=O)CCNC(=O)c2ccccc2OC)c1 | i | ? | 1% | i | 5%
CC(=O)Nc1ccc2c(c1)N(C(C)=O)c1ccccc1CC2 | i | 21µM* | -13% | i | -15%
CCOCCCn1c(=NC(=O)c2ccco2)c(C(=O)OCC)cc2c(=O)n3cccc(C)c3nc21 | ? | ? | 1.6µM* | i | ?
COc1ccc(NS(=O)(=O)c2ccc(N3CCOCC3)c(NC(=O)c3ccc(OC)cc3)c2)cc1 | 18µM* | ? | 1% | i | 5%
CC(=O)c1ccc(-c2ccc(C(=O)NCC(c3ccc(F)cc3)N3CCOCC3)o2)cc1 (centres undefined) | i | -15% | ? | i | 10%
SMILES | KB-V1 cytotox | ELG1 repair inh | SW480 rereplic | KB-3-1 tox | MCF10A rereplic
O=C(Nc1ccc(OC(=O)c2ccccc2)c(-c2nc3ccccc3s2)c1)c1ccccc1 | i | -14% | ? | i | 21µM*
CC(=O)n1cc(N(C(=O)CCl)c2ccc(C)cc2)c2ccccc21 | ? | 23µM* | ? | 18µM* | 15µM*
Cc1occc1-c1nnc(SCC(=O)c2ccc(F)cc2)n1Cc1ccco1 | i | 2% | 3% | i | 15%
COc1ccc2[nH]c3c(N4CCC(O)(c5cccc(C(F)(F)F)c5)CC4)ncnc3c2c1 | 18µM* | ? | ? | 13µM* | ?
C/C(=N\NC(=O)c1ccc(F)cc1)c1ccc(NC(=O)Cc2ccccc2)cc1 | i | ? | -33% | i | ?
C[C@H]1CN[C@H](CCO)/C1=C\c1ccccc1 | i | nt | -7% | i | -54%
COc1ccc(CNC(=O)CN(c2ccccc2OC)S(=O)(=O)c2cccs2)cc1 | i | ? | -7% | i | -5%
CCC(C)c1ccc(S(=O)(=O)N2CCN(C(C)C(=O)NC3CCCC3)CC2)cc1 (centres undefined) | 5.8µM* | ? | -1% | i | 17%
Cc1cc(NC(=O)CSc2nc(C(C)C)nc3ccccc23)no1 | ? | 15µM* | ? | ? | 26µM*
Cc1ccc(NC(=O)NC2CCN(S(=O)(=O)c3ccc(F)cc3)CC2)cc1 | i | ? | -8% | i | 6%
O=C(/C=C/c1ccc2c(c1)OCCCO2)c1ccc2ccccc2c1O | ? | ? | 2% | i | 18µM*
O=c1n(Cc2ccc(Cl)cc2)nc2n1-c1ccccc1OC2 | i | nt | nt | i | nt
CCC1CCCCN1S(=O)(=O)c1ccc(S(=O)(=O)N(Cc2ccccn2)CC2CCCO2)cc1 (centres undefined) | i | 18µM* | 0% | i | 27%
O=C(COC(=O)c1ccccc1C(F)(F)F)NC(=O)NCc1ccco1 | ? | 0% | -1% | i | 2%
NC(=O)COC(=O)c1cc([N+](=O)[O-])ccc1NCCO | i | 1% | -4% | i | 9%
O=C(CN1C(=O)NC2(CCCCCC2)C1=O)c1ccc(Cl)s1 | i | ? | ? | i | 10%
O=C(CCl)Nc1cc(-c2ccccc2)nn1-c1ccccc1 | 7.3µM* | ? | ? | ? | ?
O=C(CSc1nnc(-c2n[nH]c3ccccc23)n1-c1ccccc1)Nc1cccc(Cl)c1 | 7.3µM* | ? | 4% | i | -49%
O=C(C[C@H]1C/C=C\CC[C@H](Cc2ccc(F)cc2)C(=O)O[C@H](c2ccccc2)CNC1=O)N[C@H](CO)Cc1ccccc1 | i | 10µM* | 2% | i | ?
CC(C)c1cc(C(=O)OCC(=O)NC(=O)NCc2ccco2)c(O)c(C(C)C)c1 | ? | -20% | 8% | ? | 16µM*
CCc1ccc(-c2cc(C(F)(F)F)n3nc(C(=O)Nc4c(C)nn(Cc5ccc(F)cc5)c4C)cc3n2)s1 | ? | ? | 8.2µM* | ? | ?
Cc1cccc2sc(NNC(=O)c3cc(-c4cccs4)nc4ccccc34)nc12 | ? | ? | ? | ? | 18µM*
COc1cc(OC)cc(C(=O)NCC(=O)Nc2ccc(-c3ccccc3)cc2)c1 | i | ? | 8.2µM* | ? | 4.6µM*
Cc1ccc(C(=O)NC(C)c2ccc(-n3ccnc3)cc2)o1 (centres undefined) | i | 6% | ? | i | 1%
OC[C@@H]1CN(Cc2ccc(Cl)cc2)C[C@H](n2cnc3c(N4CCCC4)ncnc32)O1 | i | nt | nt | i | nt
CCNC(=O)COC(=O)C1C(C(=O)OCC)=C(C)NC(C)=C1C(=O)OCC | i | -7% | 0% | i | 4%

Compound activity as filed in PubChem BioAssay.
